Screening data from PubChem.
IL1B secr inh: inflammasome signaling inhibition, IL-1 beta readout. AID 743279. activity change, % at 57.5 µM. 4.7% of 360,000 active. THP-1 LPS/ATP IL-1B secretion, AlphaLISA, 16 h; stronger effect = lower value; in the data active means activity change below about -50%; inconclusive means mostly about -30% to -49%; further: on the % scale 0 is the no-effect control and ±100 the full control effect
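Secreted IL-1B measured by AlphaLISA bead assay after 16 h compound exposure of THP-1 cells; compounds (final up to 57.5 uM) added 1 h before LPS (250 ng/mL) and ATP (1.25 mM) stimulation; lower signal means less secretion.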
HepG2 viability: kills HepG2 cells in TGF-b inhibitor counter-screen | HepG2 CAGA-GFP viability, ATP luminescence, 18 h | Potency, µM (titrated, usually from 46.1 µM), without a hit: at the top dose activity change, negative = cytotoxicity, actives largely listed as cytotoxic | 0.76% of 410,000 active | AID 588856; further: potency means the concentration at half of the fitted maximal effect
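HepG2 CAGA-GFP cells (1000/well, DMEM with 1% FBS) received compound, then TGF-beta at 500 pg/mL final, and were incubated 18 hours at 37 degrees C. Viability was read by CellTiter-Glo luminescence. Media-only wells were set as complete cell-killing and DMSO as no toxicity.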
DT40 TDP1 no CPT: qHTS for Inhibitors of human tyrosyl-DNA phosphodiesterase 1 (TDP1): qHTS in cells in absence of CPT; Potency, µM (top dose mostly 46.2 µM), inactives show top-dose activity change, negative = growth inhibition, usual class: inhibitors; AID 686978, 2013; 15% of 420,000 active; DT40 Tdp1-/- hTDP1 cells, no CPT, ATP luminescence, 48 h; further: potency means the concentration at half of the fitted maximal effect; on the % scale 0 is the no-effect control and ±100 the full control effect; nearly all actives have a fitted effect of over 55% in size
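Cells were dispensed at 400 per well, compounds added by pin tool, plates incubated ≥48 hr at 37 °C, then CellTiter-Glo added for 30 min at room temperature before luminescence reading. Line: DT40 Tdp1-/- complemented with hTDP1; camptothecin omitted.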
DT40 TDP1 CPT: growth inhibition of DT40 Tdp1-/-;hTDP1 cells with camptothecin (screen for TDP1 inhibitors); chicken DT40 Tdp1-/-;hTDP1 cells + 20 nM CPT, ATP luminescence, 48 h; Potency, µM (top dose mostly 46.2 µM), inactives show at the top dose activity change, negative = growth inhibition, hits mostly inhibitors; 12% of 420,000 active; further: potency means the concentration at half of the fitted maximal effect; on the % scale 0 is the no-effect control and ±100 the full control effect; nearly all actives have a fitted effect of over 55% in size
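Cell growth measured by CellTiter-Glo luminescence after a minimum 48 h, 37 C compound exposure with 20 nM CPT in Tdp1-knockout DT40 cells stably expressing hTDP1, seeded 400/well; qHTS titration format.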
TDP1 inh: blocks human tyrosyl-DNA phosphodiesterase 1 | Q9NUW8 | recombinant TDP1, AlphaScreen DNA substrate cleavage | Potency, µM (highest dose often 130 µM), inactives show top-dose activity change, negative = inhibition, usual class: inhibitors | 0.28% of 350,000 active | AID 485290; further: potency means the concentration at half of the fitted maximal effect; on the % scale 0 is the no-effect control and ±100 the full control effect; nearly all actives have a fitted effect of over 40% in size
Target sequence (Q9NUW8 whole entry, looked up): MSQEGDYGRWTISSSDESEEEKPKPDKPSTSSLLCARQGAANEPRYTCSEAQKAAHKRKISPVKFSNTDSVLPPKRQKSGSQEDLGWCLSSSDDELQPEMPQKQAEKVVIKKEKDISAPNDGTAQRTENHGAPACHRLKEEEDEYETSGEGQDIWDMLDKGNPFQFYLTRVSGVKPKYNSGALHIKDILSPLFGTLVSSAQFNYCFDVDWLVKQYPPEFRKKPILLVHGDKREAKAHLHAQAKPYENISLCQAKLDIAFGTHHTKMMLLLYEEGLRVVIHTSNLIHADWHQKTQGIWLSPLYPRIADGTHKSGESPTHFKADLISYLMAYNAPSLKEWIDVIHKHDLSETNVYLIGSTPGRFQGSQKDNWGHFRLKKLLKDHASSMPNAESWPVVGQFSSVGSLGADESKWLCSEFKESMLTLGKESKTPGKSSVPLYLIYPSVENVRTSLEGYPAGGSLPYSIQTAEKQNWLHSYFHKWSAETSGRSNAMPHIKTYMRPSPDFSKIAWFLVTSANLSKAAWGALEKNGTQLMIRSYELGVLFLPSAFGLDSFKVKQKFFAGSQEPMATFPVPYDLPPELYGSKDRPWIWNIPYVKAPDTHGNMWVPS
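E. coli-derived human Tdp1, 1 nM final. Cpd preinc 15 min RT; substrate 15 nM final, 5 min RT; AS bead mix 10 ug/ml final, 10 min RT. Signal loss = tyrosine-FITC cleavage. No-enzyme wells = max signal.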
TGFb inhibitor: inhibitors of TGF-b signaling | 1.2% of 410,000 active | Potency, µM (doses to about 46.1 µM), without a hit: at the top dose activity, negative = inhibition, most hits filed as inhibitors | HepG2 CAGA-GFP TGF-b/SMAD3 reporter, GFP fluorescence, 18 h; TGF-beta stimulated, 500 pg/mL final; further: potency means the concentration at half of the fitted maximal effect; on the % scale 0 is the no-effect control and ±100 the full control effect; nearly all actives have a fitted effect of over 65% in size
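Inhibition was scored as loss of TGF-beta-induced (500 pg/mL final, 18 hours, 37 degrees C) GFP in HEPG2 cells carrying a CAGA-GFP reporter, in DMEM with 1% FBS. Well GFP was summed per cell; Activity was normalised to unstimulated and stimulated DMSO wells, then concentration-response fitting.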
Active calls of the source: *; ? = inconclusive; / = no result shown; [ ] = dose if it differs, or a comment. Rows were chosen to be rich in hits. Some 19% of all compounds tested hit in one or more screens of this group. Unless noted, the call rests on the fitted dose curve; in most records, active means well fitted curve in the direction sought with a large enough effect; inconclusive means small, poorly fitted or top-dose-only effect, or another doubt; inactive means no such curve, though single readings can be large; an effect the other way counts as inactive or inconclusive.

SMILES	IL1B secr inh	HepG2 viability	DT40 TDP1 no CPT	DT40 TDP1 CPT	TDP1 inh	TGFb inhibitor
COc1cccc(NC(=O)c2ccc(-c3nc(COc4ccc(C)cc4)c(C)o3)cc2)c1	/	-7%	?	?	3%	0%
O=C(N/N=C/c1cc(O)ccc1Br)c1cccnc1	175	-49%	2.9µM*	5.8µM*	/	-27%
Cc1ccc(NC(=O)CCNC(=O)c2ccc(Br)cc2)cc1S(=O)(=O)N1CCCCCC1	6	3%	16µM*	?	4%	?
COc1ccc(NC(=O)CC2C(=O)N(c3ccc(F)cc3)C(=O)N2CCc2sccc2C)cc1 (centres undefined)	/	-56%	?	?	6%	?
CCn1cc(C(=O)OCC(=O)Nc2cc(Cl)ccc2C)c(=O)c2ccc(C)nc21	/	-2%	-7%	-21%	2%	-8%
CN(Cc1ccco1)c1ncnc2ccc(-c3ccccc3Cl)cc12	/	-24%	?	21µM*	4%	-25%
Cc1ccc(N2C(=O)CS(=O)C(c3ccccc3)C2=O)cc1C (centres undefined)	-9	-35%	15µM*	?	-3%	-7%
COc1cccc(CNC(=O)CSc2nc3ccccc3nc2Cc2ccccc2)c1	/	-16%	?	?	5%	1%
CCCc1cc(=O)oc2cc(C)cc(OCC(=O)NCCN3CCOCC3)c12	-19	10%	9%	-17%	2%	2%
O=C(NC1(C(F)(F)F)NC(=O)N(CCc2ccccc2)C1=O)c1ccc(Cl)cc1 (centres undefined)	/	-46%	?	21µM*	0%	?
COc1ccc(N2Cc3ccccc3C2=O)cc1	-5	-69%	?	?	/	-8%
COc1ccc(N(C)C(=O)Cn2cc(S(=O)(=O)N3CCN(c4ccccc4F)CC3)c3ccccc3c2=O)c(OC)c1	/	-1%	23µM*	-28%	-2%	-18%
O=C1CNC(=S)N1C1CCCCCC1	6	5%	-7%	17%	12%	-1%
Cc1nn(C)c2c1c(-c1ccccc1)cc(=O)n2C(C)C(=O)NCc1ccc(F)cc1 (centres undefined)	/	4%	?	?	5%	-2%
C[C@H](N)CCP(=O)(O)O	/	/	-19%	-1%	-2%	/
O=C(Nc1nnc(S(=O)(=O)N2CCN(c3ccc(F)cc3)CC2)s1)c1ccc(Cl)cc1	/	-11%	-24%	-29%	5%	-1%
COC(=O)C1=C(C)NC(C)=C(C(=O)OC)C1c1ccc(-c2cc(Cl)ccc2Cl)o1	-68*	-3%	-25%	2%	3%	-15%
O=S(=O)(O)CC(S)CS (centres undefined)	/	/	4.7µM*	8.4µM*	/	/
CCCCc1nc2c(c3c1C[C@H](C)OC3)CN(C(=O)C1CC1)CC2	/	/	/	/	0%[12.3 µM]	/
OC1CCN(c2c3c(nc4cc(-c5cccc(F)c5)nn24)CCCC3)CC1	-100*	-21%	21µM*	16µM*	-1%	-17%
COc1cc(/C=C/C(=O)NCc2nc3ccccc3[nH]2)cc(OC)c1OC	-20	-19%	-16%	-25%	8%	14%
C=CCNCc1ccc(C(=O)NCCCCCCC)cc1[N+](=O)[O-]	-2	-19%	18µM*	?	0%	-13%
CCCn1c(C)cc(C(=O)COc2ccc(-c3nnco3)cc2)c1C	/	-15%	7.3µM*	4.6µM*	6%	-3%
CCc1ccc(NC(=O)Cn2nnc(C(=O)Nc3ccc(F)cc3)c2N)cc1	/	0%	15%	-1%	0%	-3%
C=CCNC(=O)c1ccc([N+](=O)[O-])c(Cl)c1	-8	-1%	-1%	0%	0%	20%
SMILES	IL1B secr inh	HepG2 viability	DT40 TDP1 no CPT	DT40 TDP1 CPT	TDP1 inh	TGFb inhibitor
CCOC(=O)c1ccccc1NC(=O)N1CCC(CN2CCOCC2)CC1	/	3%	-26%	-9%	7%	20%
COc1cccc(CNC(=O)c2ccc3nc(CCc4ccccc4)oc3c2)c1OC	/	0%	?	-23%	-1%	23%
CCNc1nc(NCC)nc(N/N=C/c2ccc([N+](=O)[O-])o2)n1	7	-32%	16µM*	16µM*	6%	?
COc1ccc(OC)c(CCNC(=O)c2cnn(-c3ccccc3Cl)c2C2CCN(C(=O)OC(C)(C)C)CC2)c1	/	-18%	13µM*	18µM*	3%	10µM*
CCOC(=O)c1c(NC(=O)CSc2nnc(-c3cccnc3)o2)sc(C(C)=O)c1C	12	-1%	21µM*	?	4%	7%
CCN(C(=O)c1ccc(C(C)(C)C)cc1)c1nnc(Cn2nnc3ccccc32)s1	-15	-1%	8.2µM*	7.3µM*	1%	19%
CCOc1ccc2[nH]c(=O)c(CN(Cc3ccc(C)cc3)C(=O)N3CCCC3)cc2c1	1	-24%	21µM*	?	4%	23%
CCOC(=O)c1cccc(NC(=O)CCc2nc3cccnc3n2-c2ccccc2)c1	/	-1%	-28%	-27%	6%	-11%
Oc1ccc(/C=N/N2CCCCC2)c(O)c1O	-3	1%	10µM*	5.8µM*	/	-1%
Cn1nc(C(=O)N2CCN(c3ccc(Cl)cc3)CC2)c2c1-c1ccccc1S(=O)(=O)C2	-58*	-6%	?	16µM*	2%	?
O=[N+]([O-])c1ccc(Cl)cc1N1CCCCC1	5	-28%	-16%	?	6%	-20%
O=C(O[C@H]1[C@H](Cc2ccccc2)NS(=O)(=O)[C@H]2C[C@@H]3C=C[C@]12O3)c1ccccc1Br	/	10%	?	?	/	-5%
Cc1nc(SCC(=O)NCC2CCCO2)c2c3c(sc2n1)CCC3 (centres undefined)	-9	-12%	-16%	-16%	3%	-10%
O=C1CCc2cc(S(=O)(=O)NCc3ccccc3)ccc2N1	/	/	/	/	1%	/
c1ccc2c(c1)CCc1c-2nc2ccccc2c1N1CCOCC1	-20	-39%	?	12µM*	-3%	?
